Screening data deposited in PubChem by several laboratories.
A selection: hits, their analogues and other compounds. The true share with any hit is near 2.1%.
CHT block = inhibitors of human choline transporter CHT. 310,000 tested, 0.86% active. AID 488975, 2010. High affinity choline transporter 1 (Homo sapiens), Q9GZV3. CHT-expressing cells, membrane potential dye, choline response; stronger effect = lower value. B-score at 10 µM;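 active means B-score over 3 SD under the library average, and starting fluorescence ratio not unusually high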;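 further: choline stimulus applied at its EC90 after an EC20 pre-addition; B-score computed on integrated fluorescence ratio after choline addition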
EP2 modulator = EP2 receptor modulators, cAMP readout, primary screen, cell-based, HTRF cAMP, PGE2 stimulation | Prostaglandin E2 receptor EP2 subtype (Homo sapiens), P43116 | EP2-expressing cells, cAMP HTRF FRET, PGE2 co-stimulation | induction, % at 25 µM | 260,000 tested, 0.83% active;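 active means compounds whose cAMP rise, as percent of the full-agonist control response, exceeds 60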;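 further: rat C6 glioma line stably carrying human EP2 under a CMV promoter; the protocol text gives 20 µM as final concentration; 100% = response of wells given 1 µM PGE2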
Target sequence (P43116 whole entry, looked up): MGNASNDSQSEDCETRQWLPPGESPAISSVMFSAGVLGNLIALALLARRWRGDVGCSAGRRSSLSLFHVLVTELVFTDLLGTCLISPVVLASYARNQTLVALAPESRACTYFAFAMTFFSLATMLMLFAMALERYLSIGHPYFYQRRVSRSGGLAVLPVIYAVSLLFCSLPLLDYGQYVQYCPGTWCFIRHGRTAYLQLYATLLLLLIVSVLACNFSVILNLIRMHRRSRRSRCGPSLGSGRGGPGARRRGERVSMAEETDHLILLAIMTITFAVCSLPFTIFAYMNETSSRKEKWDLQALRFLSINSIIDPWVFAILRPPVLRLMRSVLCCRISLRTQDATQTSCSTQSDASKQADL
PGE2 EP2 inh = human EP2 receptor antagonists, primary screen, TR-FRET cAMP, C6 glioma cells. Prostaglandin E2 receptor EP2 subtype (Homo sapiens), P43116. C6 glioma cells expressing human EP2; cells stimulated with saturating PGE2. inhibition, % at 25 µM. 260,000 tested, 0.52% active. AID 1422, 2008;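 active means percent inhibition above 40 after rounding to a whole number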;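 further: rat C6 glioma host cells with rolipram phosphodiesterase inhibitor present; the protocol text gives 20 µM as final concentration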
CHT PAM = CHT positive allosteric modulators, primary screen, cell-based, membrane potential dye, choline EC20; B-score at 10 µM; CHT-expressing cells; stronger effect = higher value; LV-AA mutant CHT in HEK293 cells; High affinity choline transporter 1 (Homo sapiens), Q9GZV3; 310,000 tested, 0.49% active;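 active means initial fluorescence not abnormally high and integrated response B-score, plate-corrected, over 3 SD above library mean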
CHT inh conf = CHT inhibitors, confirmation, cell-based, membrane potential dye, duplicate; shares compounds with CHT block; AID 493221, 2011; 2,400 tested, 70% active; CHT-expressing cells, choline membrane potential dye; LV-to-AA substituted CHT, HEK293 cells; CHT activity remaining % of control (stronger effect = lower value), % at 10 µM;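 active means choline transporter activity left, mean of duplicates at 10 µM, below buffer-only control mean minus 3 SD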;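 further: depolarization triggered by choline at its EC90 following an EC20 pre-addition; 0% = hemicholinium-3 full block and 100% = buffer-only control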
HEK293 MPD ctr = membrane potential effects in parental HEK293, counter-screen for CHT inhibitor project, cell-based, membrane potential dye; shares compounds with CHT block; choline response; active = decrease or increase beyond buffer ±3SD; membrane potential ratio readout (active if shifted either direction beyond buffer ±3SD; no single direction) at 10 µM; 2,400 tested, 4% active; AID 493222, 2011;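 further: parental cells lack the transporter so any hit is non-specific; ratio is peak minus trough fluorescence over baseline after EC90 choline challenge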
* = called active by the depositor; i = inactive; . = no result shown; ! = not confirmed by another sample.

SMILES	CHT block	EP2 modulator	PGE2 EP2 inh	CHT PAM	CHT inh conf	HEK293 MPD ctr
CCN1CCN(CCn2c(=S)[nH]c3ccccc3c2=O)CC1	i	5	26	i	.	.
O=S(=O)(NCCN1CCOCC1)c1cccs1	-9.3*	21	1	i	i	i
COC(=O)C(C)Oc1ccc2c3c(c(=O)oc2c1)CCCCC3 (configuration not stated)	-5.2*	18	1	i	i	i
O=C(Nc1cccc(F)c1)c1c(O)c2c([nH]c1=O)CCCC2	.	39	7	.	.	.
CCCNS(=O)(=O)c1cccc(C(=O)NC2CCCc3ccccc32)c1 (configuration not stated)	-12*	9	5	i	20%*	i
Cn1c(SCC(=O)Nc2ccccc2F)nnc1-c1ccco1	.	32	14	.	.	.
O=C(CCC(=O)N1CCOc2ccc(Cl)cc21)NCc1ccccc1	-6.3*	.	.	i	i	i
CCOC(=O)Cc1c(Cl)c2ccccc2[nH]c1=O	i	4	4	i	.	.
Cc1cc(NC(=O)CCC(=O)N(Cc2ccccc2)C2(C(=O)NC3CCCCC3)CCCC2)no1	-5.6*	29	6	i	i	i
O=C(CCC1CCCN(C(=O)C2CCCC2)C1)NCc1ccc(F)c(F)c1 (configuration not stated)	i	12	6	i	.	.
COc1ccc(S(=O)(=O)N2CCC(C(=O)N3CCc4ccccc4C3)CC2)cc1	-5.8*	-41	9	i	49%*	i
Cc1sc2nc(C(C)C)n(C3CCN(C(=O)c4ccco4)CC3)c(=O)c2c1C	.	30	9	.	.	.
Cc1noc(C)c1CSc1ncnc2ccccc12	i	19	12	i	.	.
Cc1nnc(C)n1/N=C/c1cc(Br)cc(Br)c1O	-6.8*	13	23	i	34%*	i
CC(C)CC(=O)Nc1nc(=S)ss1	-6.8*	-16	20	i	40%*	i
CCCc1ccc(C(=O)N2CCCC(n3nc(-c4cccs4)ccc3=O)C2)o1 (configuration not stated)	.	-19	.	.	.	.
Cc1cc(N2CCCC2=O)cc(C)c1S(=O)(=O)NCCOc1ccccc1	-5.9*	-31	2	i	67%*	-8.4*
COc1ccc2nc(Cl)c(CNCCO)c(N3CCOCC3)c2c1	.	-57	8	.	.	.
Cc1noc(C)c1CSc1nc2ccccc2n1CCc1ccccc1	-5*	36	6	i	i	i
CCc1cc2ccc(OC)cc2nc1SCC(=O)Nc1ccccc1Cl	.	29	9	.	.	.
COc1ccc(NS(=O)(=O)c2cccc(C(=O)NCC(c3ccco3)N3CCCC3)c2)cc1 (configuration not stated)	i	.	.	i	.	.
Cc1ccc(S(=O)(=O)NC(C)C(=O)Nc2ccc3c(c2)OCO3)cc1 (configuration not stated)	-9*	.	.	i	i	i
Cc1nn(-c2ccccc2)c(C)c1C(=O)OCC(=O)NC(=O)NC1CCCC1	-11*	-8	3	i	60%*	i
Cc1c(C(=O)Nc2ccc3c(c2)OCCO3)cnn1C	i	.	.	i	.	.
CCOC(=O)CSc1nc2c(sc(=S)n2-c2ccc(OCC)cc2)c(=O)[nH]1	i	55	14	i	.	.
SMILES	CHT block	EP2 modulator	PGE2 EP2 inh	CHT PAM	CHT inh conf	HEK293 MPD ctr
CCn1c(SCC(=O)Nc2ccccc2C(=O)OC)nnc1-c1ccoc1C	-5.6*	-1	9	i	i	i
COc1cccc(N2CCN(S(=O)(=O)c3ccc4c(c3)CC(C)N4C(=O)C3CC3)CC2)c1 (configuration not stated)	i	.	.	i	.	.
CCn1cc(C(=O)NCCCN2CCC(C)CC2)c(=O)c2cc(S(=O)(=O)N(C)C3CCCCC3)ccc21	-6.5*	.	.	i	39%*	i
CC1=NN(C(=O)c2ccc(Cn3nc(C)c([N+](=O)[O-])c3C)cc2)C(O)(C(F)(F)F)C1 (configuration not stated)	i	34	5	i	.	.
COc1cc(NC(=S)NC(=O)c2oc3ccccc3c2C)ccc1NC(=O)c1ccco1	.	-29	9	.	.	.
O=C(c1cc(C2CC2)nc2ccccc12)N1CCc2c(nc(N3CCOCC3)[nH]c2=O)C1	.	-25	.	.	.	.
CCn1cc(C(=O)NCCCN2CC(C)CC(C)C2)c(=O)c2cc(S(=O)(=O)N(C)C3CCCCC3)ccc21 (configuration not stated)	-5*	.	.	i	45%*	2.9*
COc1ccc(C2CC(c3ccc(Br)cc3)=NN2C(=O)CN2CCCC2)cc1 (configuration not stated)	-7.1*	-6	5	i	56%*	i
COc1ccc2cc(C)c3nn(Cc4ccncc4)c(=O)n3c2c1	.	-10	.	.	.	.
CC(NC(=O)c1ccc(OC2CCN(Cc3ccccn3)CC2)cc1)c1ccccc1 (configuration not stated)	-10*	-7	3	i	-1.0%*	i
O=C(Cn1nc(-c2ccccc2)ccc1=O)NCc1ccc2c(c1)OCO2	i	3	6	i	.	.
O=C(CSc1nnc(-c2cccs2)n1CC1CCCO1)N1CCCC1 (configuration not stated)	i	6	0	i	.	.
O=C(N/N=C/c1cccs1)c1cccc(S(=O)(=O)Nc2ccc(Cl)cc2)c1	-5.5*	-16	4	i	i	i
COc1ccccc1CCNC(=O)c1ccc(OC)c(OC2CCN(C(C)C)CC2)c1	-12*	.	.	i	8.6%*	i
CC(C)(C)C(=O)NC(=S)Nc1cc(C(F)(F)F)ccc1N1CCOCC1	-5*	-49	13	i	i	i
O=C(CSc1ncnc2sc3c(c12)CCC3)Nc1nccs1	.	-19	10	.	.	.
CCC(C)[C@H](NC(=O)N1CCn2c1nc1ccccc12)C(=O)NCc1ccccc1 (some centres not stated)	i	.	.	i	.	.
CN(C)S(=O)(=O)c1cccc(C(=O)NC2CCCc3ccccc32)c1 (configuration not stated)	i	5	.	i	.	.
Cc1cc(Nc2c(C)n(C)n(-c3ccccc3)c2=O)n2c(nc3ccccc32)c1C#N	i	11	.	i	.	.
N#Cc1c(NC(=O)C2CC(c3ccccc3Cl)=NO2)sc2c1CCCC2 (configuration not stated)	.	-4	15	.	.	.
COc1ccc(Cl)cc1NC(=O)c1ccc(Cn2ccc([N+](=O)[O-])n2)cc1	.	-17	6	.	.	.
COc1cccc(C(=O)Nc2ccc(NC(C)=O)cc2)c1	i	-22	10	i	.	.
COc1ccc(C(=O)CSc2nc(C)cc(=O)[nH]2)cc1	-5.6*	1	15	i	i	i
Cc1ccccc1OCCn1c(C)nc2ccccc21	-5.2*	.	.	i	i	i
